An excerpt weighted towards active compounds, which were near 27% of everything screened.
CYP2C19 inh: blocks human cytochrome P450 2C19 | P33261 | CYP2C19 Supersomes, luciferin-H EGE luminescence, 30 min | inhibition, % at 5 µM | 96,000 tested, 21% active | AID 778;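 active means CYP2C19 inhibition above a set limit at 5 µM in the primary screen, cut at about 50% in these data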;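 further: plate controls were negative control wells for no effect and 2.5 mM tranylcypromine positive control for full effect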
CYP2C9 activ: activators of human CYP2C9; recombinant CYP2C9, luciferin-H conversion, luminescence; active compounds read high; factor 1 = untreated enzyme, 0 = blocked; activation factor at 5 µM; 96,000 tested, 1.4% active; AID 1024;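 active means activation factor of 2 or more for CYP2C9 at a 5 µM dose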;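 further: 0 = sulfaphenazole-blocked wells and 1 = vehicle-only wells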
CYP2C9 inhib: human CYP2C9 inhibition; CYP2C9 Supersomes, luciferin-H conversion, luminescence; 96,000 tested, 20% active; P11712; inhibition, % at 5 µM;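 active means blocking of liver enzyme CYP2C9 beyond about 50% at 5 µM, limit read from the data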
sEH inh: soluble epoxide hydrolase (human) inhibition. recombinant human sEH enzymatic activity assay. inhibition, % at 2 µM. 91,000 tested, 0.34% active; in the data active means inhibition above about 80%
Target sequence (P34913 whole entry, looked up): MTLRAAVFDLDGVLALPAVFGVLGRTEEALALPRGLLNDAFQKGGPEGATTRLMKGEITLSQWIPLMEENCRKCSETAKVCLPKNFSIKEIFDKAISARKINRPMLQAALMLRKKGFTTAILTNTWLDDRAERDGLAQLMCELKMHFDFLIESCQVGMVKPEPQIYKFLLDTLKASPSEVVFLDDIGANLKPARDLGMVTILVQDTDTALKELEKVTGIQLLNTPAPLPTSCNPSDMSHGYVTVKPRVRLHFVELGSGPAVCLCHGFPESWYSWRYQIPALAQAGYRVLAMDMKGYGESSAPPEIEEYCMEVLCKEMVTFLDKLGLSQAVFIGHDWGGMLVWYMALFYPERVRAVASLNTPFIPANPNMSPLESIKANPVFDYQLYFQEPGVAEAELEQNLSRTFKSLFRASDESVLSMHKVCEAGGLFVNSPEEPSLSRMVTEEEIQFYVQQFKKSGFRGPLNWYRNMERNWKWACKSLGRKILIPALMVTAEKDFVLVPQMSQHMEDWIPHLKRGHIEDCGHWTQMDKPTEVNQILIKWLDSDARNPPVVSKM
sEH activator: increases human soluble epoxide hydrolase activity | P34913 | purified human sEH enzymatic activity, activator screen | activation, % at 2 µM | 91,000 tested, 0.04% active | AID 717; in the data active means activation above about 37%
CYP2C19 act: cytochrome P450 2C19 (human) activation; P33261; recombinant CYP2C19, luciferin-H EGE luminescence; active compounds read high; 0 = fully inhibited enzyme, 1 = untreated enzyme; activation factor at 5 µM; 96,000 tested, under 10 active;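 active means activation factor of at least 2 at 5 µM in the primary screen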;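 further: 0 = wells with 2.5 mM tranylcypromine and 1 = vehicle-only wells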
* hit, by the source's call.

For Cc1nc2nc[nH]n2c(=O)c1NC(=O)c1c(-c2ccccc2Cl)noc1C the results were CYP2C19 inh 5, CYP2C9 activ 0.6, CYP2C9 inhib 39 and CYP2C19 act 1.
`COc1ccc(OCCNc2cc(N3CCOCC3)ccc2[N+](=O)[O-])cc1` gave CYP2C19 inh 45, CYP2C9 activ 0.4, CYP2C9 inhib 63*, sEH inh 1, sEH activator 2 and CYP2C19 act 0.6.
Screening O=C(O)CCC(=O)NNC(=O)CCC(=O)NCc1ccccc1 returned CYP2C19 inh 13, CYP2C9 activ 0.9, CYP2C9 inhib 11, sEH inh 12, sEH activator -9 and CYP2C19 act 0.9.
COC(=O)C1=C(C)NC(=O)C1(NC(=O)CN1CCCC1=O)C(F)(F)F (stereo not drawn) was read as sEH inh 9 and sEH activator -6.
For CCc1ccc(NC(=O)CCn2ccnc2C)cc1 the results were CYP2C19 inh 83*, CYP2C9 activ 0.3, CYP2C9 inhib 68*, sEH inh -20, sEH activator 15 and CYP2C19 act 0.2.
CCOC(=O)c1ccc(NS(=O)(=O)N2CCCCCC2)cc1 was read as CYP2C19 inh 9, CYP2C9 activ 0.3, CYP2C9 inhib 68*, sEH inh 6, sEH activator -5 and CYP2C19 act 0.9.
Screening C=CCn1c(NCCO)nc2sc3c(c2c1=O)CCC3 returned CYP2C19 inh 13, CYP2C9 activ 0.9, CYP2C9 inhib 9 and CYP2C19 act 0.9.
CN1C(=O)c2c(sc3c2CCCC3)NC1c1ccccc1O (stereo not drawn) was read as CYP2C19 inh 74*, CYP2C9 activ 0.1, CYP2C9 inhib 87* and CYP2C19 act 0.3.
For N#C/C(=N\Nc1cccc(Cl)c1)C(=O)c1ccccc1 the results were CYP2C19 inh 32, CYP2C9 activ 0.4, CYP2C9 inhib 63*, sEH inh -7, sEH activator 8 and CYP2C19 act 0.7.
Nc1nc2nc(-c3ccccc3)cc(=O)n2[nH]1 was read as CYP2C19 inh 12, CYP2C9 activ 1, CYP2C9 inhib 1, sEH inh -10, sEH activator 6 and CYP2C19 act 0.9.
Cc1cc(Cl)c(S(=O)(=O)Nc2ccc3c(c2)OCCO3)cc1OCC(=O)NC1CCCCC1 was read as CYP2C19 inh 16, CYP2C9 activ 0.6, CYP2C9 inhib 36, sEH inh 0, sEH activator 2 and CYP2C19 act 0.8.
`CC(=O)c1cccc(NC(=O)N2CCc3ccccc3C2)c1` gave CYP2C19 inh 68*, CYP2C9 activ 0.4, CYP2C9 inhib 56*, sEH inh 13, sEH activator -11 and CYP2C19 act 0.3.
C=CCOC(=O)C1=C(C)NC(C)=C(C(=O)OCC=C)C1c1ccc(O)cc1 was read as CYP2C19 inh 100*, CYP2C9 activ 0, CYP2C9 inhib 100* and CYP2C19 act 0.
For N#Cc1ccccc1CSc1ccccn1 the results were CYP2C19 inh 56*, CYP2C9 activ 1, CYP2C9 inhib 5, sEH inh 6, sEH activator -5 and CYP2C19 act 0.4.
For c1ccc2c(Cn3nnc4ccccc43)cccc2c1 the results were CYP2C19 inh 26, CYP2C9 activ 2.5*, CYP2C9 inhib -147, sEH inh -7, sEH activator 8 and CYP2C19 act 0.7.
Screening Cc1cc(-c2c(C)[nH]n(-c3ccc(Cl)cc3)c2=O)n(-c2ccc(Cl)cc2)n1 returned CYP2C19 inh 8, CYP2C9 activ 0.4, CYP2C9 inhib 60*, sEH inh 5, sEH activator -4 and CYP2C19 act 0.9.
Cc1nc2cc(NC(=O)N3CCN(c4ccccn4)CC3)ccc2o1 was read as CYP2C19 inh -3, CYP2C9 activ 0.9, CYP2C9 inhib 8, sEH inh 25, sEH activator -27 and CYP2C19 act 1.
For COc1ccc(CC(NC(C)=O)C(=O)NC2CCN(c3nnnn3-c3ccccc3)CC2)cc1 (stereo not drawn) the results were CYP2C19 inh -17, CYP2C9 activ 1.2, CYP2C9 inhib -18 and CYP2C19 act 1.2.
CCCNC(=O)Cn1cnc2sc(C(=O)N3CCN(CCC)CC3)c(C)c2c1=O was read as CYP2C19 inh 0, CYP2C9 activ 0.9, CYP2C9 inhib 6 and CYP2C19 act 1.
For CCc1nc(SCC(=O)c2ccc3c(c2)OCCO3)c2ccccc2n1 the results were CYP2C19 inh 15, CYP2C9 activ 0.8, CYP2C9 inhib 17, sEH inh 10, sEH activator -8 and CYP2C19 act 0.9.
`COC(=O)Cc1cc(=O)n2[nH]c(C(F)(F)F)nc2n1` gave CYP2C19 inh 33, CYP2C9 activ 0.9, CYP2C9 inhib 15, sEH inh 2, sEH activator -3 and CYP2C19 act 0.7.
Screening O=C1CC(C(=O)Nc2ccccc2)C2(CCCCC2)O1 (stereo not drawn) returned CYP2C19 inh 18, CYP2C9 activ 0.7, CYP2C9 inhib 31, sEH inh -2, sEH activator 3 and CYP2C19 act 0.8.
`COc1ccc(Cn2c3nc4ccccc4nc3c3c(=O)n(Cc4ccco4)cnc32)cc1` gave CYP2C19 inh 32, CYP2C9 activ 0.4, CYP2C9 inhib 62* and CYP2C19 act 0.7.
Cc1ccc(C(=O)Nc2c(-c3cccs3)c(=O)c3ccccc3n2C)cc1 was read as CYP2C19 inh 18, CYP2C9 activ 0, CYP2C9 inhib 98*, sEH inh -7, sEH activator 3 and CYP2C19 act 0.8.
For O=C1CC(C(=O)Nc2ccc(Br)cc2)C2(CCCC2)O1 (stereo not drawn) the results were CYP2C19 inh 97*, CYP2C9 activ 0.4, CYP2C9 inhib 61*, sEH inh 4, sEH activator -8 and CYP2C19 act 0.
`O=C(Nc1nnc(C2CC2)s1)c1cccc(S(=O)(=O)N2CCc3ccccc32)c1` gave CYP2C19 inh 23, CYP2C9 activ 0.6, CYP2C9 inhib 37, sEH inh 5, sEH activator -6 and CYP2C19 act 0.8.
`O=C(C1CCC1)N1CCc2cc(S(=O)(=O)NCc3ccccn3)ccc21` gave CYP2C19 inh 14, CYP2C9 activ 0.4, CYP2C9 inhib 58*, sEH inh -9, sEH activator 6 and CYP2C19 act 0.9.
COCCN(CCOC)c1ncc(Cl)c(C(=O)c2c(C)cc3ccccn23)n1 was read as CYP2C19 inh 90*, CYP2C9 activ 1.6, CYP2C9 inhib -59, sEH inh 2, sEH activator -2 and CYP2C19 act 0.1.

High-throughput results from PubChem.
